# Test results from PubChem BioAssay (NCI).
# The panel holds about 79,000 compounds, 15% with a hit somewhere; the sample as a whole holds those more often. A number with no mark means an inactive call. Activity calls are given as the source filed them. No stated cut-off is given here; in the data, active means growth inhibition above about 70%; inactive means the rest.
# What was measured:
# [1] = NCI Yeast Anticancer Drug Screen. Data for the rad52 strain (AID 147);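 further: 0% = growth of vehicle-treated control cultures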; conditions: S. cerevisiae rad52 mutant growth inhibition, active compounds read high
# How it was run: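 Genetically altered yeast (DNA damage repair defect) treated with compound; inhibition calculated relative to vehicle.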
# [2] = NCI Yeast Anticancer Drug Screen. Data for the wt1 strain (AID 149);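 further: 0% = growth of vehicle-treated wt1 cultures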; conditions: S. cerevisiae wt1 strain (SPY 50644) growth inhibition, active compounds read high
# How it was run: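 Growth inhibition read against vehicle controls after compound exposure of the wt1 yeast strain.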
# [3] = NCI Yeast Anticancer Drug Screen. Data for the rad50EPP+ strain (AID 151);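 further: 0% = growth of vehicle-treated control cultures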; conditions: S. cerevisiae rad50 mutant strain, active compounds read high
# How it was run: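 Strain rad50EPP+; compound exposure; % growth inhibition vs vehicle.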
# [4] = NCI Yeast Anticancer Drug Screen. Data for the rad50 strain (AID 155);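 further: 0% = growth of vehicle-only cultures of the same strain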; conditions: S. cerevisiae rad50 strain growth inhibition, active compounds read high
# How it was run: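 Readout: growth inhibition relative to vehicle-treated cultures. Compound exposure was carried out in a genetically defined yeast strain deficient in DNA damage repair.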
# [5] = NCI Yeast Anticancer Drug Screen. Data for the mec2-1 strain (AID 157); conditions: S. cerevisiae mec2-1 strain, active compounds read high
# How it was run: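 Cells of the genetically defined mec2-1 yeast strain are incubated with test compound. Inhibition of growth is calculated against vehicle-treated controls.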
# [6] = NCI Yeast Anticancer Drug Screen. Data for the rad14 strain (AID 159);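 further: 0% = growth of vehicle-treated control cultures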; conditions: S. cerevisiae rad14 strain growth inhibition, active compounds read high
# How it was run: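 Growth inhibition vs vehicle controls; genetically altered yeast strain (DNA damage repair defect) treated with test compounds.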
# [7] = NCI Yeast Anticancer Drug Screen. Data for the sgs1 mgt1 strain (AID 161);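 further: 0% = growth of cultures given vehicle only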; conditions: S. cerevisiae sgs1 mgt1 strain, active compounds read high
# How it was run: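 Test agents were incubated with a DNA-repair-mutant yeast strain. Growth was then read and compared against vehicle-treated controls.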
# [8] = NCI Yeast Anticancer Drug Screen. Data for the CLN2oe strain (AID 163);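 further: 0% = growth of vehicle-only control cultures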; conditions: S. cerevisiae CLN2oe strain, active compounds read high
# How it was run: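 Strain altered in cell-cycle control, incubated with compound; growth compared to solvent-treated controls.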
# [9] = NCI Yeast Anticancer Drug Screen. Data for the cln2 rad14 strain (AID 165);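 further: 0% = growth equal to vehicle treated cultures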; conditions: S. cerevisiae cln2 rad14 strain, active compounds read high
# How it was run: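 The screen exposed genetically defined yeast (cln2 rad14) to test compounds and scored growth inhibition relative to vehicle-treated controls.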
# [10] = NCI Yeast Anticancer Drug Screen. Data for the bub3 strain (AID 167); conditions: S. cerevisiae bub3 mutant strain, active compounds read high
# How it was run: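 Readout: yeast growth inhibition, expressed relative to vehicle-only wells. The test organism is a mutant strain from a panel with lesions in DNA repair or checkpoint genes.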
# [11] = NCI Yeast Anticancer Drug Screen. Data for the wt2 strain (AID 169);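 further: 0% = growth of vehicle-treated yeast cultures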; conditions: S. cerevisiae wt2 strain growth inhibition, active compounds read high
# How it was run: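 Steps: yeast strain treated with compound; growth recorded; inhibition calculated relative to cultures given vehicle alone.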
# [12] = NCI Yeast Anticancer Drug Screen. Data for the mlh1 strain (AID 171);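 further: 0% = growth of vehicle-treated control cultures of the same strain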; conditions: S. cerevisiae mlh1 strain growth inhibition, active compounds read high
# How it was run: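 Yeast screen: mutant strain plus compound, growth scored against vehicle control wells.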
# [13] = NCI Yeast Anticancer Drug Screen. Data for the sgs1 strain (AID 173);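 further: 0% = growth of vehicle-only control cultures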; conditions: S. cerevisiae sgs1 mutant, active compounds read high
# How it was run: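 Inhibition of yeast growth served as the measure. The mutant strain was treated with each compound, and growth was normalised to cultures receiving vehicle alone.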
# [14] = NCI Yeast Anticancer Drug Screen. Data for the rad18 strain (AID 177); conditions: S. cerevisiae rad18 mutant growth inhibition, active compounds read high
# How it was run: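 Inhibition values reflect reduced yeast growth compared with vehicle-treated controls, using a strain engineered with a DNA damage repair defect.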
# [15] = NCI Yeast Anticancer Drug Screen. Data for the mlh1 rad18 strain (AID 175); conditions: S. cerevisiae mlh1 rad18 strain growth inhibition, active compounds read high
# How it was run: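 Compound-treated yeast growth, normalised to vehicle controls. Strain bears defined DNA repair mutations.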
# [16] = at 5.0 µM (retest, dose inferred, filed as 0.5)
# [17] = at 50.0 µM (retest, dose inferred, filed as 5.0)
compound,measurement,setting,value
CN(N=O)c1ccc(/C=C/c2ccnc3ccccc23)cc1,growth inhibition,[1]; at 1.2 µM,2%
same,growth inhibition,[1]; at 3.7 µM,9%
same,growth inhibition,[1]; at 11.0 µM,35%
same,growth inhibition,[1]; at 33.0 µM,85% (active)
same,growth inhibition,[1]; at 100.0 µM,96% (active)
same,growth inhibition,[2]; at 1.2 µM,0%
same,growth inhibition,[2]; at 3.7 µM,2%
same,growth inhibition,[2]; at 11.0 µM,8%
same,growth inhibition,[2]; at 33.0 µM,20%
same,growth inhibition,[2]; at 100.0 µM,57%
same,growth inhibition,[3]; at 1.2 µM,7%
same,growth inhibition,[3]; at 3.7 µM,26%
same,growth inhibition,[3]; at 11.0 µM,68%
same,growth inhibition,[3]; at 33.0 µM,90% (active)
same,growth inhibition,[3]; at 100.0 µM,98% (active)
same,growth inhibition,[4]; at 1.2 µM,5%
same,growth inhibition,[4]; at 3.7 µM,14%
same,growth inhibition,[4]; [16],23%
same,growth inhibition,[4]; at 11.0 µM,42%
same,growth inhibition,[4]; at 33.0 µM,89% (active)
same,growth inhibition,[4]; [17],87% (active)
same,growth inhibition,[4]; at 50.0 µM,95.8% (active)
same,growth inhibition,[4]; at 100.0 µM,95% (active)
same,growth inhibition,[5]; at 1.2 µM,3%
same,growth inhibition,[5]; at 3.7 µM,5%
same,growth inhibition,[5]; [16],7%
same,growth inhibition,[5]; at 11.0 µM,13%
same,growth inhibition,[5]; at 33.0 µM,34%
same,growth inhibition,[5]; [17],32%
same,growth inhibition,[5]; at 50.0 µM,42.5%
same,growth inhibition,[5]; at 100.0 µM,90% (active)
same,growth inhibition,[6]; at 1.2 µM,3%
same,growth inhibition,[6]; at 3.7 µM,3%
same,growth inhibition,[6]; at 11.0 µM,10%
same,growth inhibition,[6]; at 33.0 µM,24%
same,growth inhibition,[6]; at 100.0 µM,71% (active)
same,growth inhibition,[7]; [16],8%
same,growth inhibition,[7]; [17],43%
same,growth inhibition,[7]; at 50.0 µM,47.3%
same,growth inhibition,[8]; at 1.2 µM,3%
same,growth inhibition,[8]; at 3.7 µM,-4%
same,growth inhibition,[8]; at 11.0 µM,5%
same,growth inhibition,[8]; at 33.0 µM,15%
same,growth inhibition,[8]; at 100.0 µM,56%
same,growth inhibition,[9]; [16],-10%
same,growth inhibition,[9]; [17],12%
same,growth inhibition,[9]; at 50.0 µM,19.6%
same,growth inhibition,[10]; at 1.2 µM,-3%
same,growth inhibition,[10]; at 3.7 µM,3%
same,growth inhibition,[10]; [16],4%
same,growth inhibition,[10]; at 11.0 µM,16%
same,growth inhibition,[10]; at 33.0 µM,32%
same,growth inhibition,[10]; [17],25%
same,growth inhibition,[10]; at 50.0 µM,37%
same,growth inhibition,[10]; at 100.0 µM,68%
same,growth inhibition,[11]; at 1.2 µM,-4%
same,growth inhibition,[11]; at 3.7 µM,1%
same,growth inhibition,[11]; at 11.0 µM,7%
same,growth inhibition,[11]; at 33.0 µM,28%
same,growth inhibition,[11]; at 100.0 µM,81% (active)
same,growth inhibition,[12]; at 1.2 µM,3%
same,growth inhibition,[12]; at 3.7 µM,5%
same,growth inhibition,[12]; at 11.0 µM,13%
same,growth inhibition,[12]; at 33.0 µM,31%
same,growth inhibition,[12]; at 100.0 µM,86% (active)
same,growth inhibition,[13]; at 1.2 µM,-2%
same,growth inhibition,[13]; at 3.7 µM,3%
same,growth inhibition,[13]; at 11.0 µM,10%
same,growth inhibition,[13]; at 33.0 µM,55%
same,growth inhibition,[13]; at 100.0 µM,90% (active)
same,growth inhibition,[14]; at 1.2 µM,0%
same,growth inhibition,[14]; at 3.7 µM,2%
same,growth inhibition,[14]; at 11.0 µM,16%
same,growth inhibition,[14]; at 33.0 µM,55%
same,growth inhibition,[14]; at 100.0 µM,91% (active)
NC(=O)N1c2ccccc2C=Cc2ccccc21,growth inhibition,[1]; at 1.2 µM,-35%
same,growth inhibition,[1]; at 3.7 µM,-36%
same,growth inhibition,[1]; at 11.0 µM,-38%
same,growth inhibition,[1]; at 33.0 µM,-49%
same,growth inhibition,[1]; at 100.0 µM,-41%
same,growth inhibition,[2]; at 1.2 µM,-20%
same,growth inhibition,[2]; at 3.7 µM,-16%
same,growth inhibition,[2]; at 11.0 µM,-24%
same,growth inhibition,[2]; at 33.0 µM,-24%
same,growth inhibition,[2]; at 100.0 µM,-44%
same,growth inhibition,[3]; at 1.2 µM,-49%
same,growth inhibition,[3]; at 3.7 µM,-73%
same,growth inhibition,[3]; at 11.0 µM,-63%
same,growth inhibition,[3]; at 33.0 µM,-91%
same,growth inhibition,[3]; at 100.0 µM,-65%
same,growth inhibition,[4]; at 1.2 µM,-39%
same,growth inhibition,[4]; at 3.7 µM,-14%
same,growth inhibition,[4]; [16],60%
same,growth inhibition,[4]; at 11.0 µM,-24%
same,growth inhibition,[4]; at 33.0 µM,-42%
same,growth inhibition,[4]; [17],99% (active)
same,growth inhibition,[4]; at 50.0 µM,-5.55%
same,growth inhibition,[4]; at 100.0 µM,-53%
same,growth inhibition,[5]; at 1.2 µM,-63%
same,growth inhibition,[5]; at 3.7 µM,-55%
same,growth inhibition,[5]; [16],63%
same,growth inhibition,[5]; at 11.0 µM,-55%
same,growth inhibition,[5]; at 33.0 µM,-69%
same,growth inhibition,[5]; [17],98% (active)
same,growth inhibition,[5]; at 50.0 µM,-3.4%
same,growth inhibition,[5]; at 100.0 µM,-68%
same,growth inhibition,[6]; at 1.2 µM,-42%
same,growth inhibition,[6]; at 3.7 µM,-28%
same,growth inhibition,[6]; at 11.0 µM,-41%
same,growth inhibition,[6]; at 33.0 µM,-37%
same,growth inhibition,[6]; at 100.0 µM,-37%
same,growth inhibition,[7]; [16],-12%
same,growth inhibition,[7]; [17],29%
same,growth inhibition,[7]; at 50.0 µM,15.4%
same,growth inhibition,[8]; at 1.2 µM,5%
same,growth inhibition,[8]; at 3.7 µM,19%
same,growth inhibition,[8]; at 11.0 µM,15%
same,growth inhibition,[8]; at 33.0 µM,7%
same,growth inhibition,[8]; at 100.0 µM,0%
same,growth inhibition,[9]; [16],61%
same,growth inhibition,[9]; [17],38%
same,growth inhibition,[9]; at 50.0 µM,9.25%
same,growth inhibition,[10]; at 1.2 µM,-26%
same,growth inhibition,[10]; at 3.7 µM,-34%
same,growth inhibition,[10]; [16],-17%
same,growth inhibition,[10]; at 11.0 µM,-41%
same,growth inhibition,[10]; at 33.0 µM,-43%
same,growth inhibition,[10]; [17],3%
same,growth inhibition,[10]; at 50.0 µM,15.3%
same,growth inhibition,[10]; at 100.0 µM,-39%
same,growth inhibition,[11]; at 1.2 µM,-25%
same,growth inhibition,[11]; at 3.7 µM,-30%
same,growth inhibition,[11]; at 11.0 µM,-37%
same,growth inhibition,[11]; at 33.0 µM,-38%
same,growth inhibition,[11]; at 100.0 µM,-43%
same,growth inhibition,[12]; at 1.2 µM,-45%
same,growth inhibition,[12]; at 3.7 µM,-31%
same,growth inhibition,[12]; at 11.0 µM,-40%
same,growth inhibition,[12]; at 33.0 µM,-62%
same,growth inhibition,[12]; at 100.0 µM,-55%
same,growth inhibition,[13]; at 1.2 µM,-78%
same,growth inhibition,[13]; at 3.7 µM,-54%
same,growth inhibition,[13]; at 11.0 µM,-51%
same,growth inhibition,[13]; at 33.0 µM,-52%
same,growth inhibition,[13]; at 100.0 µM,-45%
same,growth inhibition,[15]; [16],60%
same,growth inhibition,[15]; [17],100% (active)
same,growth inhibition,[15]; at 50.0 µM,-6.9%
same,growth inhibition,[14]; at 1.2 µM,-49%
same,growth inhibition,[14]; at 3.7 µM,-51%
same,growth inhibition,[14]; at 11.0 µM,-37%
same,growth inhibition,[14]; at 33.0 µM,-64%
same,growth inhibition,[14]; at 100.0 µM,-59%
